Results reported in PubChem BioAssay AID1851 (National Center for Advancing Translational Sciences (NCATS), 2009).
About 5,800 (36%) of roughly 16,000 compounds were called active. Not shown: some 23% with an inconclusive outcome. This is one part of the list. Unmarked numbers belong to inactive results. The call rests on the fitted dose curve; in most records, active means well fitted curve in the direction sought with a large enough effect; inconclusive means small, poorly fitted or top-dose-only effect, or effect the other way; inactive means no such curve, though single readings can be large or run the other way.

Target: Cytochrome P450 2C19 (Homo sapiens) (UniProt P33261)
Assay: Cytochrome panel assay with activity outcomes
Details: recombinant CYP, pro-luciferin dealkylation, luminescence, p450-cyp2c19; series mostly up to 57.1 µM; activity, negative = inhibition: at the top concentration
On the % scale 0 is the no-effect control and ±100 the full control effect.

Sequence of Cytochrome P450 2C19 (Homo sapiens) (P33261 whole entry, looked up): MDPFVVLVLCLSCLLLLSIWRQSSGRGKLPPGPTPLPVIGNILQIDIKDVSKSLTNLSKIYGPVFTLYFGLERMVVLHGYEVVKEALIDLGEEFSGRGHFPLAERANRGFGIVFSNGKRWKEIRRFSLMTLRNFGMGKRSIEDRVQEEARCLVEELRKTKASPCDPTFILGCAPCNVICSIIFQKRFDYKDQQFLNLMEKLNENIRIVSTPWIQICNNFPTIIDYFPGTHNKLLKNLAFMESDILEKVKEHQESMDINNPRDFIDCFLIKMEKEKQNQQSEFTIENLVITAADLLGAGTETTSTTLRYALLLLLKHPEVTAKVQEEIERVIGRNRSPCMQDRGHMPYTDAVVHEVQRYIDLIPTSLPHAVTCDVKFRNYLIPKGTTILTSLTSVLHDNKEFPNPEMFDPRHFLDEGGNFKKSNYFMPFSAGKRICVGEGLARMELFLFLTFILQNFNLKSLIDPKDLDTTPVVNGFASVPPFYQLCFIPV

| Compound | AC50 | activity, negative = inhibition |
| --- | --- | --- |
| O=C1CCCCC(=O)c2ccccc2N1 | – | -6.61% |
| CO[C@H]1COC(=O)C/C=C\[C@H](C)[C@@H](OC)COC(=O)[C@H](Cc2ccccc2)NC(=O)C/C=C\[C@@H]1C | – | -37.5% [at 11.4 µM] |
| COc1cccc(CNC(=O)CCNC(=O)Cn2ccc3ccccc3c2=O)c1 | – | 1.62% |
| N#Cc1cccc(-c2nc3cnc(N4CCNCC4)nc3n(C3CC3)c2=O)c1 | – | -6.27% |
| CN(C(=O)c1cnc(N2CCN(c3ncccn3)CC2)c2ccccc12)c1ccc(Cl)cc1 | 1580 nM (active) | – |
| O=C(NCCCN1CCN(Cc2ccccc2)CC1)C1CCN(S(=O)(=O)N2CCCC2)CC1 | – | -10.4% |
| Cn1c(=O)c(-c2cc(F)cc(F)c2)nc2cnc(Oc3ccccc3)nc21 | – | -42.9% |
| CN(C)C(=O)c1ccc(-c2cncnc2NCCN2CCOCC2)cc1 | – | 9.7% |
| Cc1cc(C)c(S(C)(=O)=O)c(Oc2ccc(C(C)(C)C)cc2)n1 | 7940 nM (active) | – |
| CCCNC(=O)OC[C@@H]1O[C@H](CCO/N=C\[C@@H](C)[C@H](OCc2ccccc2)C(C)C)C=C[C@@H]1Oc1ccc(OC)cc1 | 3160 nM (active) | – |
| CCOC(=O)CSc1nc2ccccc2c(=O)n1CC1CCC(C(=O)NCc2ccco2)CC1 (centres undefined) | 7080 nM (active) | – |
| N[C@@H](CCCP(=O)(O)O)C(=O)O | – | -20.6% |
| c1ccc(C2OCC3(CO2)COC(c2ccccc2)OC3)cc1 (centres undefined) | 2510 nM (active) | – |
| C=CCCC(=O)Nc1nc(C)c(-c2csc(Nc3ccc(Cl)cc3)n2)s1 | 1260 nM (active) | – |
| COc1ccccc1-c1nc(NCCN2CCOCC2)c2ccccc2n1 | – | -25.8% |
| Nc1ccc(S(=O)(=O)NCCS(=O)(=O)O)cc1 | – | 22.1% [at 11.4 µM] |
| N#CCSc1ncnc2c1cnn2CCO | – | -21.2% |
| Nc1ccccc1C(=O)/C=C\c1ccc2c(c1)OCO2 | 1000 nM (active) | – |
| O=C(c1cccc(F)c1)N1CCC2(CC1)CCN(c1ccccc1)CC2 | – | -28.2% |
| CC(=O)Nc1cccc(N2C(=O)CCC2=O)c1 | – | -11.5% |
| CCOC(=O)N/N=C1/C[C@@H](O)[C@@H](O)[C@@H]2[C@@H]3C(=O)N(C4CCCCC4)C(=O)[C@H]3CC[C@H]12 | – | 9.98% [at 11.4 µM] |
| CCOc1ccc(C(Nc2ccc(C)cc2)P2(=O)OCC(C)(C)CO2)cc1 (centres undefined) | 25100 nM (active) | – |
| Cc1nc(NC(=O)c2ccco2)sc1-c1csc(Nc2ccc(Cl)cc2Cl)n1 | 355 nM (active) | – |
| COCCn1c(=O)c(-c2ccc(Cl)cc2)nc2cnc(N3CCOCC3)nc21 | – | -5.7% |
| COc1ccc(CNc2ccnc(-c3ccccc3Cl)n2)c(OC)c1 | 1260 nM (active) | – |

| Compound | AC50 | activity, negative = inhibition |
| --- | --- | --- |
| O=C1/C(=C/c2cccnc2)SC(=S)N1Cc1ccco1 | 3160 nM (active) | – |
| C/C(=C\c1ccco1)C1C(C#N)=C(N)Oc2n[nH]c(-c3ccccc3)c21 (centres undefined) | 2240 nM (active) | – |
| CC(=O)C1=C(NC(=O)c2ccc(F)cc2)CC2C1C2(C)C (centres undefined) | 3160 nM (active) | – |
| Cc1c(NC(=O)Nc2c(Cl)cccc2Cl)c(=O)n(-c2ccccc2)n1C | – | 10.7% [at 11.4 µM] |
| CCCCNC(=O)NS(=O)(=O)c1ccc(C)cc1 | – | 24.1% [at 25.6 µM] |
| CC(C)NC(=O)N1CC[C@@]2(CCCN(C(=O)c3cc(C(F)(F)F)cc(C(F)(F)F)c3)C2)C1 | – | 30.6% |
| CCc1ccccc1NC(=O)c1ccc(-n2c(C)ccc2C)cc1 | 15800 nM (active) | – |
| Cc1nc(NC(=O)c2ccccc2)sc1-c1csc(Nc2ccc(Cl)cc2)n1 | 316 nM (active) | – |
| O=C(CCN1CCc2ccccc2C1)Nc1ccc(F)cc1 | 7940 nM (active) | – |
| CNc1ncncc1-c1ccccc1OC | – | -6.59% |
| Cc1cccc(NC(=O)C23CCC(C)(C2Br)C3(C)C)c1 (centres undefined) | 4470 nM (active) | – |
| CN(Cc1ccco1)c1ncnc2ccc(-c3cccnc3)cc12 | 7940 nM (active) | – |
| COCC(=O)N1CCC2(CC1)CN(C(=O)Nc1cccc(F)c1)C2 | – | -7.41% |
| C[N+]1(CCC[N+]2(C)C[C@H]3[C@H](C2)[C@H]2C=C[C@@H]3CC2)CCOCC1 (some centres undefined) | – | -6.43% [at 11.4 µM] |
| c1ccc2sc(SCSc3nc4ccccc4s3)nc2c1 | 1260 nM (active) | – |
| Cc1sc(=NC(=O)c2ccco2)n(C)c1-c1ccccc1 | 8910 nM (active) | – |
| C[N+]1(CCC(=O)c2ccco2)CC2CCC(CC2)C1 (centres undefined) | – | -31.3% [at 11.4 µM] |
| O=C1Nc2cc(C(=O)N3CCOCC3)ccc2SC1N1CCOCC1 (centres undefined) | – | 10.9% |
| CN(C)C(=O)c1ccc(-c2ccc3ncnc(N4CCC(C(=O)O)CC4)c3c2)cc1 | – | 6.88% |
| CO[C@H]1COC(=O)CCC[C@H](C)[C@H](OC)COC(=O)C/C=C\[C@@H]1C | – | -23% [at 11.4 µM] |
| COc1ccc(-c2nc3cnc(N4CCN(C)CC4)nc3n(C3CC3)c2=O)cc1 | – | 0.141% |
| CN(C)c1ncc2nc(-c3cccs3)c(=O)n(CCc3ccccc3)c2n1 | – | -44.5% |
| O=C(c1csnn1)N1CCC2(CCCN(c3ccc(-c4ccccc4)cc3)C2)CC1 | – | -15.8% |
| CCOc1ccc(/C=C2\C(=O)c3ccccc3OC2c2ccccc2)cc1 (centres undefined) | 1120 nM (active) | – |
| COc1cc(C2SCCCCCCCCCCSC(c3ccc(O)c(OC)c3)SCCCCCCCCCCS2)ccc1O (centres undefined) | – | 20.3% [at 11.4 µM] |

| Compound | AC50 | activity, negative = inhibition |
| --- | --- | --- |
| N#Cc1cccc(-c2ccc3ncnc(N4CCNCC4)c3c2)c1 | – | -32.6% |
| CCc1ccc(CSc2nccn2-c2ccccc2)cc1 | 1580 nM (active) | – |
| Cc1cc(NC(=O)c2cc(C(C)C)on2)no1 | 14100 nM (active) | – |
| C[N+](C)(C)CCCCCCCCCC[N+](C)(C)C | – | 35% |
| CC(=O)N1CCC(=O)N(C(C)C)c2ccccc21 | – | -13.2% |
| COCCn1c(=O)c(-c2cc(F)cc(F)c2)nc2cnc(N3CCN(C)CC3)nc21 | – | -24.9% |
| COc1ncc2nc(-c3ccc(Cl)cc3)c(=O)n(-c3ccccc3)c2n1 | – | -31.9% |
| CN(C)c1ccc(-c2cncnc2Nc2ccc(F)cc2)cc1 | 794 nM (active) | – |
| Cc1c(S(=O)(=O)O)ccc(N=Nc2c(O)c(C(=O)O)cc3ccccc23)c1Cl | – | 14.5% [at 11.4 µM] |
| C[C@H](N)CCCC(C)(C)O | – | 19.9% [at 25.6 µM] |
| Nc1cc(Cl)ccc1Oc1ccccc1 | 3980 nM (active) | – |
| N#C/C(=C\c1ccc(O)c(O)c1)C(=O)NCCc1ccccc1 | – | -40.2% |
| CCN(C(=O)c1cnc(N2CCN(c3ncccn3)CC2)c2ccccc12)c1cccc(Cl)c1 | 251 nM (active) | – |
| COc1ccc(O[C@H]2C=C[C@@H](c3ccccc3)O[C@H]2CO/N=C(/C)CCC(=O)OC[C@@H]2O[C@H](c3ccccc3)C=C[C@@H]2Oc2ccc(OC)cc2)cc1 | 100 nM (active) | – |
| Fc1ccc(Nc2nc(-c3ccoc3)nc3ccccc23)cc1 | – | -38.8% |
| CCN(CC)CCC(=O)Nc1ccc2c(c1)N(C(=O)CN(CC)CC)c1ccccc1CC2 | – | -22.9% |
| CC(=O)Nc1ccc(NC(=O)C2CCN(S(=O)(=O)c3cccc4nonc34)CC2)cc1 | – | -27.7% |
| CSc1nsc(SC)c1NC(=O)OCc1ccccc1 | 708 nM (active) | – |
| C=CCNC(=O)c1ccccc1Cl | – | 1.46% |
| COc1cccc(-c2cncnc2NCc2ccccc2)c1 | 1580 nM (active) | – |
| COc1ncc2nc(-c3cc(F)cc(F)c3)c(=O)n(CCC#N)c2n1 | – | -11.5% |
| Cc1ccc(C)c(Cn2cnc3c(cnn3C(C)(C)C)c2=O)c1 | 398 nM (active) | – |
| C#CCCCO/N=C1/C[C@@H](O)[C@@H](O)[C@@H]2[C@H]3C(=O)N(c4ccc(F)cc4F)C(=O)[C@@H]3CC[C@H]12 | – | 14.9% [at 11.4 µM] |
| N#CC1(Nc2ccc(-c3ccc(NC4(C#N)CCCC4)cc3)cc2)CCCC1 | – | 4.93% [at 11.4 µM] |
| CC1(C)CC(=O)C2=C(C1)Nc1cc3c(cc1C2c1ccc(F)cc1)OCO3 (centres undefined) | 4470 nM (active) | – |

| Compound | AC50 | activity, negative = inhibition |
| --- | --- | --- |
| CN1CCN(c2nc3c(c(=O)n(C)c(=O)n3C)n2C)CC1 | – | -9.69% [at 11.4 µM] |
| CN1CCCN(C2C3CC4CC(C3)CC2C4)CC1 (centres undefined) | – | -11.6% |
| COc1ccccc1CNc1ncncc1-c1ccccc1Cl | 1260 nM (active) | – |
| NCCSc1nc2ccccc2s1 | 1580 nM (active) | – |
| CNc1nc(C)cc(C)c1S(=O)(=O)c1ccc(C)cc1 | 631 nM (active) | – |
| COc1cc(C(=O)NC(=S)Nc2cccc(-c3cc4ccccc4oc3=O)c2)cc(OC)c1OC | 5010 nM (active) | – |
| c1ccc(CCSc2nccn2-c2ccccc2)cc1 | 1260 nM (active) | – |
| CCCNC(=O)OC[C@H]1O[C@@H](CCO/N=C\[C@@H](NS(=O)(=O)c2ccc(C)cc2)[C@H](C)/C=C\CC(=O)OC)C=C[C@@H]1Oc1ccc(OC)cc1 | 3160 nM (active) | – |
| Cc1ccc(Nc2nc(-c3sc(NC(=O)c4cccc(Cl)c4)nc3C)cs2)cc1 | 1410 nM (active) | – |
| Cc1cc2nc3[nH]c4c(Cl)cc(Cl)cc4c3nc2cc1C | – | 32.6% [at 11.4 µM] |
| NC(=S)SCCC(=O)O | – | -6.93% [at 11.4 µM] |
| Cc1noc(C)c1-c1ccc2ncnc(NCc3cccs3)c2c1 | 1260 nM (active) | – |
| O=C1Nc2ccccc2Nc2ncccc21 | – | -12.3% |
| Clc1ccc(Cn2c(-c3cccnc3Cl)nc3ccccc32)c(Cl)c1 | 891 nM (active) | – |
| C[C@@H](C(=O)O)[C@H]1C[C@]1(C)[C@H](NC(=O)OCc1ccccc1)c1ccccc1 | 7940 nM (active) | – |
| CCCCOc1ccccc1N | 14100 nM (active) | – |
| CCOC(=O)CCCN | – | 31.2% [at 11.4 µM] |
| COc1cccc(-c2cncnc2NCc2cccnc2)c1 | 316 nM (active) | – |
| Nc1ncnc2c([C@@H]3O[C@@H](CO)[C@H](O)[C@@H]3O)nsc12 | – | 20.7% [at 11.4 µM] |
| Cc1ccc(C(=O)N/N=C\c2ccc[nH]2)cc1[N+](=O)[O-] | – | 1.23% |
| COc1ccccc1CNc1ncncc1-c1ccccc1C | 3980 nM (active) | – |
| O=c1c2ccccc2nc(SCc2ccccc2Cl)n1Cc1ccccc1 | 2820 nM (active) | – |
| Cc1cccc(NC(=O)C2(c3ccccc3)CC2(Cl)Cl)c1 (centres undefined) | 1000 nM (active) | – |
| O=C(NNC(=O)C1CCN(S(=O)(=O)c2ccc(Cl)cc2)CC1)c1ccc(Cl)cc1 | – | 22.2% |
